Among all 330,000 compounds or so, about 1,100 (0.33%) were called active.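 How the source made its calls: active means inhibition above about 40% at 20 µM (limit read from the data); inactive means the rest.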 The entries come from a sample that favours actives as a whole.
Molecular target: Apelin receptor (Homo sapiens) (UniProt P35414)
Assay: blockade of apelin-induced APJ beta-arrestin recruitment – CHO-K1 cells, beta-arrestin complementation, luminescence, primary screen (AID 2521);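 further: cells challenged with 10 nM apelin-13 agonist together with compound; plate controls were apelin-13 plus DMSO wells for no effect and DMSO wells lacking apelin-13 for full effect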
Details: at 20 µM, stronger effect = higher value

Chain of Apelin receptor (Homo sapiens) (P35414 whole entry, looked up): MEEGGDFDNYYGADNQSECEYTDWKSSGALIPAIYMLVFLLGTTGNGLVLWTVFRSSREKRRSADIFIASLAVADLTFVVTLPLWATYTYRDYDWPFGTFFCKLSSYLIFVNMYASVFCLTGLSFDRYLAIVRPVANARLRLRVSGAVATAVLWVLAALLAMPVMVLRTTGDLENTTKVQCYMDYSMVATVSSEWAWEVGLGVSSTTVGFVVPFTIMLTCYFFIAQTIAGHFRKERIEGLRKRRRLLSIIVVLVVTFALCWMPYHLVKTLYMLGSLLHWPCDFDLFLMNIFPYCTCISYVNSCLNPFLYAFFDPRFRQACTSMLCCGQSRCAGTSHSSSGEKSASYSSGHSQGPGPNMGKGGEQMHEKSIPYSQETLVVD

`CC(CN1CCOCC1)OC(=O)c1ccc(Cl)cc1Cl` (stereo unspecified) was tested. Which inhibition did it give?
The inhibition was -5.38% (inactive).

How did the inhibition turn out when `Cc1ccc(SC(C)C(=O)NCc2ccc(F)cc2)cc1` (stereo unspecified) was run?
Its inhibition is 16.8% (inactive).

For `S=C(NNC(=S)NC1CC2C=CC1C2)NC1CC2C=CC1C2` (stereo unspecified), which inhibition is on record?
Its inhibition is 9.22% (inactive).

How did the inhibition turn out when `Cc1csc(NC(=S)Nc2cccc(Cl)c2)n1` was run?
The inhibition was 40.6% (active).

With `Cc1cc(/C=N/Nc2ccc([N+](=O)[O-])cn2)c(C)n1-c1cccc(C(=O)O)c1` as the compound, how does the inhibition read?
Its inhibition is 42.4% (active).

`O=C(Cc1c(Cl)cccc1Cl)NC1CC1` was tested. Which inhibition did it give?
Its inhibition is 14.9% (inactive).

For `CCOc1ccc(S(=O)(=O)Nc2ccc(S(=O)(=O)Nc3cc(OC)ccc3OC)cc2)cc1`, which inhibition is on record?
The inhibition was 15.7% (inactive).

`O=C(CN1CCN(c2ccc(Cl)cc2)CC1)c1ccccc1` was tested. Which inhibition did it give?
The inhibition was -15.1% (inactive).

For `O=C1/C(=C/c2coc3ccc(O)cc3c2=O)SC(=S)N1c1ccccc1`, which inhibition is on record?
The inhibition was 29.3% (inactive).

For `Cc1ccc(CC(=O)Nc2cccc(C#N)c2)cc1`, which inhibition is on record?
Its inhibition is 7.58% (inactive).

`Cc1cccc(N2CCC(NCc3c(C(=O)N4CCCCC4)nc4c(C)cccn34)CC2)c1` was tested. Which inhibition did it give?
Its inhibition is -3.54% (inactive).

For `COc1cc(/C=N\NC(=O)CNC(=O)c2cccc([N+](=O)[O-])c2)ccc1O`, which inhibition is on record?
The inhibition was 53.6% (active).

For `O=C(c1ccc(Cl)s1)N(Cc1nnc(-c2ccccc2Cl)o1)C1CC1`, which inhibition is on record?
The inhibition was -57.5% (inactive).

With `O=C(CN1C(=O)NC2(CCCC2)C1=O)Nc1ccc(F)c(F)c1F` as the compound, how does the inhibition read?
Its inhibition is 8.35% (inactive).

For `CN1CCN(/N=C2/C(=O)Nc3ccc([N+](=O)[O-])cc32)CC1`, which inhibition is on record?
The inhibition was 2.6% (inactive).

Which inhibition does the source give for `COC(=O)c1sccc1NC(=S)Nc1ccc(C)cc1` here?
Its inhibition is -10.8% (inactive).

Which inhibition does the source give for `CC(C)C(=O)N1CCC2(CC1)Oc1ccc(F)cc1C(=O)C21CC(c2ccccc2)=NO1` (stereo unspecified) here?
The inhibition was -0.0582% (inactive).

With `Cc1nonc1OCCn1nnnc1N` as the compound, how does the inhibition read?
Its inhibition is -11.5% (inactive).

With `Cc1ccc(C(=O)COC(=O)c2cccc(N3C(=O)c4c(C)nc5ccccc5c4C3=O)c2)cc1C` as the compound, how does the inhibition read?
Its inhibition is -8.71% (inactive).

How did the inhibition turn out when `COC(=O)c1ccc(NCC(=O)N2CCCCCC2)cc1` was run?
The inhibition was -5.46% (inactive).

Which inhibition does the source give for `COc1cc(Nc2nc3ccc(Cl)cc3n3cnnc23)cc(OC)c1OC` here?
Its inhibition is -3.66% (inactive).

Which inhibition does the source give for `O=[N+]([O-])c1ccccc1S(=O)(=O)Nc1cccc2cccnc12` here?
Its inhibition is 53.5% (active).

`CCOC(=O)c1c(/N=C/C2C(=O)CC(C)(C)CC2=O)sc(C)c1C` was tested. Which inhibition did it give?
Its inhibition is 3.91% (inactive).

For `Cc1cccc(NC(=O)c2sc3nc(N4CCOCC4)c4c(c3c2N)CCCC4)c1`, which inhibition is on record?
Its inhibition is 0.268% (inactive).

For `O=C(NC(=S)Nc1ccc(Cl)c(C(=O)O)c1)c1cncc(Br)c1`, which inhibition is on record?
Its inhibition is 35.2% (inactive).

`CC(=O)c1c(C)[nH]c(C(=O)CN2C(=O)NC(C)(C)C2=O)c1C` was tested. Which inhibition did it give?
The inhibition was 8.53% (inactive).

— PubChem BioAssay AID2521 (Sanford-Burnham Center for Chemical Genomics, 2010)
